These results are taken from paper PMC13494018.

Unmarked numbers belong to inactive results. The rule behind the calls is not given here.

In the test the target is VTCN1, Q7Z7D3.
Chain of VTCN1, Q7Z7D3 (Q7Z7D3 whole entry): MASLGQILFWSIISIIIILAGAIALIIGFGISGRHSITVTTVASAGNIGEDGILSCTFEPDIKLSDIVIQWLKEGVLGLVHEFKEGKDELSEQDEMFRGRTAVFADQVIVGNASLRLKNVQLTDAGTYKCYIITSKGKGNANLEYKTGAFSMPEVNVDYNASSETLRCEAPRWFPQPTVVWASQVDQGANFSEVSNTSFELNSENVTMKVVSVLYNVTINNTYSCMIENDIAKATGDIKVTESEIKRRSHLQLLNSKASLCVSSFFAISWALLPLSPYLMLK

B1: design_597_f3dcd2b3-c7aa-4b15-88bc-bbb8d01a18cd_570_dldesign_0_cycle1_af2pred (protein)
chain: NAIKKEVEEHLAKAEEYTAKAIETASDPEKFKEYFEKMREEFGKALKAAKADPELKKLAEDKLMEAQMKVTEAKGEAARKKNN
Consider B1, for which the “binding in a display sort” value is “not found”.

B2: design_597_f3dcd2b3-c7aa-4b15-88bc-bbb8d01a18cd_323_dldesign_0_cycle1_af2pred (protein)
chain: EEVEKKLKELAEKVKKAKELAEKDPEKGIELAKEAIKEAQKLGKEADEETKKKLAEVAEEAVEVRFEALEKLVKS
For B2, the “binding in a display sort” value was “not found”.

B3: design_597_f3dcd2b3-c7aa-4b15-88bc-bbb8d01a18cd_925_dldesign_0_cycle1_af2pred (protein)
chain: HKEENEAMKEILDEFNEAGRKMQEYVKAGKLEEAKKALEEEAKKMLEIGKKAGENALELAEELVEEARRNLEKAIEAAK
On to B3, for which the “binding in a display sort” value was “not found”.

B4: design_597_f3dcd2b3-c7aa-4b15-88bc-bbb8d01a18cd_63_dldesign_0_cycle1_af2pred (protein)
chain: GEAKAEELIKKAKEALREFAETGSLEALDKAEEYAEEISKFTPEVRAKAAEELEKVGEEGSPAARAVAKNLADYLK
Turning to B4, the “binding in a display sort” value was “binds (active)”.

B5: design_597_f3dcd2b3-c7aa-4b15-88bc-bbb8d01a18cd_1306_dldesign_0_cycle1_af2pred (protein)
chain: GKMKEDEEKLKEIEKEAKKAIEEAKKLAKEDPKKGAEYAKKASKEITERGTELGKTMSPEVRKKLAEVVQKAREELTEIAFKAR
In the case of B5, the “binding in a display sort” value is “not found”.

B6: design_597_f3dcd2b3-c7aa-4b15-88bc-bbb8d01a18cd_1341_dldesign_0_cycle1_af2pred (protein)
chain: AAAVEAAKAEITKLAAELSAKAFEAKAAASVFPEYKPVYELYKEAAEKAKEGLVLLKALGEKALEEAKKLAEEAKKLAKEGDELEKKL
For the molecule B6, the “binding in a display sort” value is “not found”.

B7: design_597_f3dcd2b3-c7aa-4b15-88bc-bbb8d01a18cd_430_dldesign_0_cycle1_af2pred (protein)
chain: AVKEKLERAKKYAEETKKLAKELKKNPKFKKTAEEIEKEAEKVLEEAKKAAEKGDAEAVGEKATELRVLKTAAEQLLKAAK
As to B7, the “binding in a display sort” value was “not found”.

B8: design_596_3e5f537c-0703-45f0-993f-ff416531349a_2102_dldesign_0_cycle1_af2pred (protein)
chain: AEAVAEEMLARIEEARDALTAADPTLADIADSIADAAKERMRAAAAEGRAEEVAEVGERAVRTLEHLAKLAK
For the molecule B8, the “binding in a display sort” value was “not found”.

B9: design_597_f3dcd2b3-c7aa-4b15-88bc-bbb8d01a18cd_1339_dldesign_0_cycle1_af2pred (protein)
chain: AEAEKYKKEAEKALKELEEIAKKYPSSTKIQANYESAKEYFEHNEQAAKLNPEKAAEAYKKAYEYAKRKLEEAKKIAEELEKKE
In the case of B9, the “binding in a display sort” value was “not found”.

B10: design_596_3e5f537c-0703-45f0-993f-ff416531349a_2330_dldesign_0_cycle1_af2pred (protein)
chain: EEALKKAEERYEKYGKKALELAEKVGLKEEVEEGIKDPSKMPEVIKKLEELGEENPEVRKDAYLAASYLQRAQQAYETKKKIEAA
As for B10, the “binding in a display sort” value is “not found”.

B11: design_597_f3dcd2b3-c7aa-4b15-88bc-bbb8d01a18cd_2160_dldesign_0_cycle1_af2pred (protein)
chain: NATEIYREGREKAKELAKKGGKLVKDGEEFARRLVAAANTYFADPEEGEKQLDELIKEAEKESPEAAKIAKEVLKAAKEYLKKLDEEG
B11: the “binding in a display sort” value is “not found”.

B12: design_597_f3dcd2b3-c7aa-4b15-88bc-bbb8d01a18cd_1536_dldesign_0_cycle1_af2pred (protein)
chain: SGANAAQEARAEYTAAKQLAKINKKDKEKAAKLLEEAYKKVEELAKKADEEGKKIAEKYAKELKELAKKYLKE
Regarding B12, the “binding in a display sort” value was “not found”.

B13: design_597_f3dcd2b3-c7aa-4b15-88bc-bbb8d01a18cd_2077_dldesign_0_cycle1_af2pred (protein)
chain: EIKKLAAEAFDYYYEAKAMADALKADKNGKEAAKKIEELAKKIKEYGKKILETKDLKEAKKLYEEAKKLYEEAVKIFDEFAK
For the molecule B13, the “binding in a display sort” value is “not found”.

B14: design_597_f3dcd2b3-c7aa-4b15-88bc-bbb8d01a18cd_1782_dldesign_0_cycle1_af2pred (protein)
chain: MEEVKKKVAEAVQAGYRAAATLSKEEGKKLREETKELAKKLTELVKKSEELAGDPEKAKALADEATKIAEKAKEEYEKIDKA
Turning to B14, the “binding in a display sort” value is “not found”.

B15: design_596_3e5f537c-0703-45f0-993f-ff416531349a_2108_dldesign_0_cycle1_af2pred (protein)
chain: DAVKKAAEEGKERVRRRAEREKKRVTPEARPEIEKAEEKGVKKVEEAAKGTVKEVANAAQEGITEVIEVGAENKIKA
As for B15, the “binding in a display sort” value was “not found”.

B16: design_597_f3dcd2b3-c7aa-4b15-88bc-bbb8d01a18cd_1026_dldesign_0_cycle1_af2pred (protein)
chain: MEVVEKMAEEIAKAAEEAGDKVTAALARAVAARAKKEKEISPEEAVKRLGEDAKFMAEDNGNEELAKKIKEIAEKALKEV
For B16, the “binding in a display sort” value was “not found”.

B17: design_597_f3dcd2b3-c7aa-4b15-88bc-bbb8d01a18cd_1120_dldesign_0_cycle1_af2pred (protein)
chain: MLAKIARIIADITTATAKLLRKTGPKFVKLTKVLAVLADIIGDLALKTGKEEDIKAGGYALAAAERARHAAEAAE
With B17, the “binding in a display sort” value was “not found”.

B18: design_597_f3dcd2b3-c7aa-4b15-88bc-bbb8d01a18cd_1746_dldesign_0_cycle1_af2pred (protein)
chain: SLKTKALAEAGRAIALSDSVISALPDSELAKKAKEIKKKAEEAMEKAEKGEKLEEALKEAKKLKEEAKKLRKEAEKEKKA
As to B18, the “binding in a display sort” value was “not found”.

B19: design_597_f3dcd2b3-c7aa-4b15-88bc-bbb8d01a18cd_2142_dldesign_0_cycle1_af2pred (protein)
chain: AAAAAAAEAARAEAAKAFTEAIDLAYSDPKYIPILEKTSEDSAATFIAAGKLSGKTAEWTAKGELIKKTSERIIKDIKK
With B19, the “binding in a display sort” value is “not found”.

B20: design_597_f3dcd2b3-c7aa-4b15-88bc-bbb8d01a18cd_1586_dldesign_0_cycle1_af2pred (protein)
chain: AAAIEKAKAAVEELLKAAEEALKLAEKDPSYAKYAEEVKKKINKVAKELKEALLADPSVANKLQEARQIATEAEATAKIKK
As to B20, the “binding in a display sort” value was “not found”.

B21: design_597_f3dcd2b3-c7aa-4b15-88bc-bbb8d01a18cd_1765_dldesign_0_cycle1_af2pred (protein)
chain: SMEEEKKKKEAEKARKEAEKAIEEIKKNPENKELQTEALAKAYEAKAIDKEVGKEAIKKVREAIKEARKKL
B21: the “binding in a display sort” value was “not found”.

B22: design_596_3e5f537c-0703-45f0-993f-ff416531349a_2173_dldesign_0_cycle1_af2pred (protein)
chain: SELKDLLSEAERARHKAEAIATRAKELAKYDPKEAKKIADEAKKVAEEAKKAAELAEKDPEKGKEAIKKVKEKVKKLEKKVKALEKKV
With B22, the “binding in a display sort” value was “not found”.

B23: design_597_f3dcd2b3-c7aa-4b15-88bc-bbb8d01a18cd_601_dldesign_0_cycle1_af2pred (protein)
chain: SKAEEKAKELEEKLKKAEELAKKDPKKGAKYAKEIAKEARKAGKETGETEKFAKIADKAYQIAAEAEFKAK
In the case of B23, the “binding in a display sort” value is “not found”.

B24: design_597_f3dcd2b3-c7aa-4b15-88bc-bbb8d01a18cd_1491_dldesign_0_cycle1_af2pred (protein)
chain: DEGEKLKKEFKEEIEEVAKEAKELVKEGVSPKVAARLVENTAEVLIKEAEKHKEGEEIKKAVKEEAEKKKEEILKL
As to B24, the “binding in a display sort” value was “not found”.

B25: design_596_3e5f537c-0703-45f0-993f-ff416531349a_2087_dldesign_0_cycle1_af2pred (protein)
chain: MAEKLVEKAKAEMKKLVEEAKKGNPEEARKIRKEIIEKGKKALEEADTEEKKKAAEEIKKIAYKAVEEVLEAYGELLVK
For B25, the “binding in a display sort” value was “not found”.

B26: design_596_3e5f537c-0703-45f0-993f-ff416531349a_2018_dldesign_0_cycle1_af2pred (protein)
chain: AAEKKAKAEAKKIVEEAAKIAKEKGYDEGMKYAYKASKELAEKYGKEYGAKAFEEAVDAIGDELAKKVKE
B26: the “binding in a display sort” value was “not found”.

B27: design_597_f3dcd2b3-c7aa-4b15-88bc-bbb8d01a18cd_1020_dldesign_0_cycle1_af2pred (protein)
chain: GHSEEGKEISEKIREISRIAKEAGKEIKKYPGGEELMKELGETRDKAIDEAAEGGLEEAKKALEKVKKAAKELLKKAKA
For the molecule B27, the “binding in a display sort” value is “not found”.

B28: design_597_f3dcd2b3-c7aa-4b15-88bc-bbb8d01a18cd_627_dldesign_0_cycle1_af2pred (protein)
chain: MYKELAENYRKGVRALSRRYRLRAELDPAKAAEYGAEATRERDKLFNASPEEVKKAAEEWAKEEAAVAAEAAALAAAA
Regarding B28, the “binding in a display sort” value was “not found”.

B29: design_597_f3dcd2b3-c7aa-4b15-88bc-bbb8d01a18cd_1719_dldesign_0_cycle1_af2pred (protein)
chain: LEKNVKKAIEAAKKAIEAGKKAKEAGLEELAKEAIEKAKKAIEAAAKDKASGGETAKETANAAQEARQAKSEAESAIKKK
On to B29, for which the “binding in a display sort” value was “not found”.

B30: design_597_f3dcd2b3-c7aa-4b15-88bc-bbb8d01a18cd_98_dldesign_0_cycle1_af2pred (protein)
chain: AERVEAAGKIALARIDKAGKGTKEELAVASAQAMALVGVTAGASDEEIDAMVDKVEAAAKGANPVADAKKVLTAAIKELAAK
For the molecule B30, the “binding in a display sort” value was “not found”.

B31: design_597_f3dcd2b3-c7aa-4b15-88bc-bbb8d01a18cd_1493_dldesign_0_cycle1_af2pred (protein)
chain: AEAERARREAALAEAERRAAELIFAAVDEGTKVSNEEAAKVMEETRARIEALMDETGAAYDPERAAEIRDRATATMTRLAESYK
For B31, the “binding in a display sort” value is “not found”.

B32: design_596_3e5f537c-0703-45f0-993f-ff416531349a_2235_dldesign_0_cycle1_af2pred (protein)
chain: GLYEEAKKEAKEAFSYGIAYLSAVSAKDPSLAPEAEKELEEAFEKVEKALKDAKSGKNPEKALKEIKEIRDEWKEKLKEARA
Regarding B32, the “binding in a display sort” value was “not found”.

B33: design_597_f3dcd2b3-c7aa-4b15-88bc-bbb8d01a18cd_2012_dldesign_0_cycle1_af2pred (protein)
chain: AEAKKEAAKLSEEAAELAAEAWLKAKKAKPEEAEKYKKAAEYFKEAIKILQAGEDLEKAKALYEKGKALYEEA
For B33, the “binding in a display sort” value was “not found”.

B34: design_597_f3dcd2b3-c7aa-4b15-88bc-bbb8d01a18cd_362_dldesign_0_cycle1_af2pred (protein)
chain: AAEKAKKAADAFRAIAKAAKLALEDPEKGAAAIQAAVDAAKKESPEIAPYVAAVAEEKLAAVKAKLAAAAAA
Take B34: the “binding in a display sort” value is “not found”.

B35: design_597_f3dcd2b3-c7aa-4b15-88bc-bbb8d01a18cd_271_dldesign_0_cycle1_af2pred (protein)
chain: DEAKKKAAEELAEAYEYVAEALALGKKTNEEAKKLAKEAKEEFKKYRDKAKALYKAGNYEEAYKEAKKAYEESKKKLEEIKKIAE
Turning to B35, the “binding in a display sort” value was “not found”.

B36: design_596_3e5f537c-0703-45f0-993f-ff416531349a_2320_dldesign_0_cycle1_af2pred (protein)
chain: KKVEELKKKMLEELEKIIEIAKTLPPEEAERLITFAKAARERGEKKGVRGLAKAALNVAFEASKYEETKEAAEKLEELANEIIKLT
Consider B36, for which the “binding in a display sort” value was “not found”.

B37: design_597_f3dcd2b3-c7aa-4b15-88bc-bbb8d01a18cd_135_dldesign_0_cycle1_af2pred (protein)
chain: MLTVMQAADIIIDKGAEEAKKAMVETALDVAKKYGIEAGRKAARTLSRIFKNAYGEEEGKEAEKEVLEALEKLEKE
In the case of B37, the “binding in a display sort” value is “not found”.

B38: design_596_3e5f537c-0703-45f0-993f-ff416531349a_2079_dldesign_0_cycle1_af2pred (protein)
chain: MEKEELQRRLKETAEKLAEKHPEAAPAARLVIRVGEKANAEEVRKLLELTEKALGENWKEYAAEATEYAVEIEADILVKELK
Take B38: the “binding in a display sort” value is “not found”.
